From PubChem BioAssay (NCI) come the findings set out here.

Each structure is given as a SMILES string. About 83,000 compounds went through this panel and 20% of them were active in at least one assay; those are over-represented in the sample as a whole.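 Treatment: one concentration, 48 hours, 96-well format. Scoring: percent growth, with anything below 10 considered active.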 Values without a mark were called inactive. Active and inactive are the calls of the source.

Assay in all cases: NCI-60 one-dose screen, 48 h (100 = growth as untreated, 0 = no growth, -100 = all killed)
Holding throughout (conditions): 10 µM unless noted

Test [1] relates to NCI-H226 lung.
Test [2] relates to NCI-H322M lung.
Test [3] deals with HOP-62 NSCLC.
In test [4] the test system is NCI-H460 lung.
In test [5] the test system is HOP-92 NSCLC.
Test [6] deals with NCI-H522 lung.
Test [7] deals with A549/ATCC NSCLC.
Test [8] relates to 786-0 renal.
Test [9] concerns COLO 205 colon.
Test [10] deals with DU-145 prostate.

For the molecule `COC1CCN(Cc2ccc3c(NNC(=O)c4cnccn4)nc4cc(F)ccc4n23)C1` (stereo not given), the growth in [1] is 28.9%; in test [2], 30.8%; in test [3], 30.4%; in test [4], 6.39% (active); in test [5], 40.4%; in test [6], 7.95% (active). In addition, the growth in test [7] is 18.9%; in test [8], 12.7%; in test [9], 12.5%; in test [10], 34.8%.

In the case of `N[C@@H](Cc1cn(-c2ccnc3ccccc23)nn1)C(=O)O`, the growth was 109% in [1]; 102% in [2]; 95.1% in test [3]; 112% in test [4]; 101% in [5]; 101% in test [6]. For the same molecule, the growth is 101% in [7], 104% in [8], 112% in [9] and 110% in test [10].

In the case of `O=C1Nc2ccc(Cl)cc2/C1=C/c1ccc(OCC(=O)c2ccc(Br)cc2)cc1`, the growth in test [1] was 78.7%; in test [2] it was 84.7%; in [3], 68.4%; in test [4], 94.7%; in test [5], 72%; in test [6], 95.9%. Also, the growth in [7] was 102%; in test [8] it was 103%; in [9] it was 98.5%; in test [10], 103%.

`O=C1Nc2cc(Cl)ccc2/C1=C\c1ccc(OCc2ccc(Br)cc2F)cc1`: the growth in [1] is -50.9% (active); in test [2], -23.8% (active); in [3] it was -21.1% (active); in test [4], -82.4% (active); in test [5], -58.5% (active); in [6] it was -28.2% (active). The growth in test [7] was -28.9% (active); in [8] it was -92.5% (active); in test [9] it was 12.4%; in test [10] it was -13.2% (active).

As to `Cc1ccc2c(n1)C(=O)C(Cl)=C(Nc1cccc(C(C)C)c1)C2=O`, the growth in test [1] is 35.4%; in [2] it was 85%; in test [3], 89.1%; in [4], 78.8%; in test [5], 110%; in [6], 23.4%. For the same molecule, the growth in test [7] was 29.9%; in [8] it was 68.4%; in test [9] it was 112%; in test [10], 22.5%.

Consider `Cn1cc(-c2cc(N)n3nc(-c4cn(C)c5ccc(F)cc45)cc3n2)c2cc(F)ccc21`, for which the growth in test [1] is 106%; in [2], 71.2%; in [3], 92%; in test [4], -23.2% (active); in [5], 75.7%; in test [6], 28.6%. Moreover, the growth was 18.5% in [7], -87.7% (active) in test [8], 115% in [9] and 44.8% in test [10].

Turning to `CS(=O)(=O)c1ccc(-n2cc(/C=C/C(=O)c3ccc(NC(=O)CO[N+](=O)[O-])cc3)c(-c3ccc(Cl)cc3)n2)cc1`, the growth in [1] was 72.2%; in [2], 97.1%; in [3] it was 103%; in [4], 106%; in test [5], 90.2%; in [6], 103%. In addition, the growth in test [7] is 91.8%; in [8] it was 67.6%; in test [9] it was 111%; in test [10], 101%.

In the case of `Nc1c(C(=O)Nc2ccc(C(F)(F)F)cc2)sc2nc(-c3cnccn3)cc(-c3cccs3)c12`, the growth in [1] is 6.24% (active); in test [2] it was 81.8%; in [3], 68.1%; in [4], 69.7%; in test [5] it was -27.4% (active); in test [6], 88.5%. In addition, the growth in [7] is 77.9%; in test [8] it was -90.3% (active); in [9] it was 104%; in test [10], 90.1%.

Take `COc1cc(/C=C/C(=O)c2ccc(C)cc2)ccc1Oc1nc(NCCO)nc(N2CCOCC2)n1`: the growth in test [1] is 52%; in test [2], 102%; in [3], 104%; in [4], 69.2%; in test [5], 63.6%; in [6] it was 76.9%. The growth in test [7] is 97%; in test [8] it was -50.7% (active); in [9], 107%; in [10] it was 87%.

Regarding `N=C1CC(=O)NN1C(=O)CSc1nc2sc3c(c2c(=O)n1-c1ccc(Cl)cc1)CCCC3`, the growth in [1] is 103%; in test [2], 103%; in [3], 90.3%; in test [4] it was 101%; in test [5], 80.1%; in test [6] it was 102%. In addition, the growth is 102% in test [7], 94.2% in test [8], 123% in test [9] and 111% in test [10].

`CN(C)CCCOc1c2ccc(Cl)cc2nc2c1oc1ccc(Cl)cc12`: the growth is 1.15% (active) in [1]; 18.8% in [2]; 32.8% in [3]; -74.2% (active) in test [4]; 3.27% (active) in test [5]; 21% in [6]. Besides, the growth was -45.3% (active) in [7], -93.2% (active) in test [8], -11.1% (active) in test [9] and -75.7% (active) in test [10].

With `NS(=O)(=O)c1ccc(Nc2nc(SCC(=O)c3ccc(Cl)cc3)nc3ccccc23)cc1`, the growth in test [1] was 87.1%; in [2], 86.5%; in [3], 95.3%; in [4], 97.1%; in test [5] it was 84.4%; in test [6] it was 88%. Further, the growth was 97.1% in test [7], 96% in test [8], 107% in test [9] and 97.1% in [10].

Consider `CCC/C=C/C=C/C(=O)N[C@@H](Cc1cc(F)cc(F)c1)C(=O)N[C@@H]1C(=O)N2CCC[C@H]2C(=O)N2CCCC[C@H]2C(=O)N[C@@H](C)C(=O)N2C[C@H](C)C[C@H]2C(=O)O[C@H]1C`, for which the growth in test [1] is 19.9%; in test [2], 36.5%; in test [3], 31.6%; in [4] it was 11.9%; in test [5], 23%; in test [6] it was 17.9%. In addition, the growth in [7] was 31.8%; in test [8], 37.8%; in [9], -54.1% (active); in [10] it was 22.6%.
